Compounds without any hit were thinned out: in the full panel of roughly 79,000, 15% have a hit. Activity calls are given as the source filed them. Cut-off read from the data, not from the text of the source: active = growth inhibition above about 70%; inactive = the rest.
Assays:
[1] = NCI Yeast Anticancer Drug Screen. Data for the rad52 strain (AID 147);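 note: 0% = growth of vehicle-treated control cultures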; settings: S. cerevisiae rad52 mutant growth inhibition, active compounds read high
How it was run: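 Compounds are applied to a genetically defined yeast strain lacking normal DNA damage repair, and inhibition of growth is expressed relative to cultures given vehicle only.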

[2] = NCI Yeast Anticancer Drug Screen. Data for the wt1 strain (AID 149);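 note: 0% = growth of vehicle-treated wt1 cultures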; settings: S. cerevisiae wt1 strain (SPY 50644) growth inhibition, active compounds read high
How it was run: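 Compounds are added to wt1 yeast cultures. Growth is then measured. Inhibition is expressed relative to vehicle-treated controls.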

[3] = NCI Yeast Anticancer Drug Screen. Data for the rad50EPP+ strain (AID 151);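 note: 0% = growth of vehicle-treated control cultures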; settings: S. cerevisiae rad50 mutant strain, active compounds read high
How it was run: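 Compounds were applied to the rad50EPP+ yeast strain, which bears a defined DNA repair alteration, and growth inhibition was determined relative to vehicle-treated cultures.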

[4] = NCI Yeast Anticancer Drug Screen. Data for the mgt1 strain (AID 153); settings: S. cerevisiae mgt1 mutant growth inhibition, active compounds read high
How it was run: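 Strain: mgt1 yeast, one of a set carrying defined DNA damage repair or cell cycle control alterations. Compound-treated growth compared with vehicle.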

[5] = NCI Yeast Anticancer Drug Screen. Data for the rad50 strain (AID 155);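 note: 0% = growth of vehicle-only cultures of the same strain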; settings: S. cerevisiae rad50 strain growth inhibition, active compounds read high
How it was run: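 Inhibition values express reduced yeast growth in compound-treated cultures relative to vehicle-treated controls.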

[6] = NCI Yeast Anticancer Drug Screen. Data for the mec2-1 strain (AID 157); settings: S. cerevisiae mec2-1 strain, active compounds read high
How it was run: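 Strain: mec2-1 (DNA repair/cell cycle alteration). Compound exposure, then growth measured; inhibition expressed relative to vehicle.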

[7] = NCI Yeast Anticancer Drug Screen. Data for the rad14 strain (AID 159);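 note: 0% = growth of vehicle-treated control cultures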; settings: S. cerevisiae rad14 strain growth inhibition, active compounds read high
How it was run: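 A mutant yeast strain defective in DNA damage repair is treated with compound; inhibition of its growth is scored against untreated, vehicle-exposed cultures.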

[8] = NCI Yeast Anticancer Drug Screen. Data for the sgs1 mgt1 strain (AID 161);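 note: 0% = growth of cultures given vehicle only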; settings: S. cerevisiae sgs1 mgt1 strain, active compounds read high
How it was run: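 Test agents were incubated with a DNA-repair-mutant yeast strain. Growth was then read and compared against vehicle-treated controls.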

[9] = NCI Yeast Anticancer Drug Screen. Data for the CLN2oe strain (AID 163);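 note: 0% = growth of vehicle-only control cultures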; settings: S. cerevisiae CLN2oe strain, active compounds read high
How it was run: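 Growth of a genetically modified yeast strain is measured after compound exposure and compared with cultures given vehicle alone.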

[10] = NCI Yeast Anticancer Drug Screen. Data for the cln2 rad14 strain (AID 165);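 note: 0% = growth equal to vehicle treated cultures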; settings: S. cerevisiae cln2 rad14 strain, active compounds read high
How it was run: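 Compounds are applied to the cln2 rad14 yeast strain, and growth is then compared with that of vehicle-treated cultures to give inhibition.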

[11] = NCI Yeast Anticancer Drug Screen. Data for the bub3 strain (AID 167); settings: S. cerevisiae bub3 mutant strain, active compounds read high
How it was run: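 Steps: expose the mutant yeast strain to compound; grow alongside vehicle-treated cultures; measure growth; express inhibition against the vehicle cultures.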

[12] = NCI Yeast Anticancer Drug Screen. Data for the wt2 strain (AID 169);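 note: 0% = growth of vehicle-treated yeast cultures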; settings: S. cerevisiae wt2 strain growth inhibition, active compounds read high
How it was run: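 This strain belongs to a panel of yeast strains with defined genetic alterations in DNA damage repair or cell cycle control. Compounds are applied, and growth inhibition is measured against vehicle-treated cultures.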

[13] = NCI Yeast Anticancer Drug Screen. Data for the mlh1 strain (AID 171);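 note: 0% = growth of vehicle-treated control cultures of the same strain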; settings: S. cerevisiae mlh1 strain growth inhibition, active compounds read high
How it was run: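 Growth of the mutant yeast strain after compound exposure, expressed as inhibition relative to vehicle-only controls.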

[14] = NCI Yeast Anticancer Drug Screen. Data for the sgs1 strain (AID 173);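 note: 0% = growth of vehicle-only control cultures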; settings: S. cerevisiae sgs1 mutant, active compounds read high
How it was run: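 Growth of a yeast strain bearing a defined genetic alteration is measured after compound treatment. Inhibition is expressed relative to vehicle-only controls.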

[15] = NCI Yeast Anticancer Drug Screen. Data for the mlh1 rad18 strain (AID 175); settings: S. cerevisiae mlh1 rad18 strain growth inhibition, active compounds read high
How it was run: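 Read-out is yeast growth inhibition, calculated against vehicle-only controls. The compound was applied to a strain engineered with DNA damage repair alterations.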

[16] = NCI Yeast Anticancer Drug Screen. Data for the rad18 strain (AID 177); settings: S. cerevisiae rad18 mutant growth inhibition, active compounds read high
How it was run: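 Growth of the mutant yeast strain after compound exposure, normalised to vehicle-only cultures.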

[17] = at 5.0 µM (retest, dose inferred, filed as 0.5)
[18] = at 50.0 µM (retest, dose inferred, filed as 5.0)

Measured: growth inhibition

OB(O)c1ccccc1C#Cc1ccccc1
inactive: [1]; at 1.2 µM 3% | [1]; at 3.7 µM 4% | [1]; at 11.0 µM 8% | [1]; at 33.0 µM 21% | [1]; at 100.0 µM 27% | [2]; at 1.2 µM -2% | [2]; at 3.7 µM -2% | [2]; at 11.0 µM 2% | [2]; at 33.0 µM 8% | [2]; at 100.0 µM 15% | [3]; at 1.2 µM -1% | [3]; at 3.7 µM 3% | [3]; at 11.0 µM 12% | [3]; at 33.0 µM 33% | [3]; at 100.0 µM 34% | [4]; at 1.2 µM 1% | [4]; at 3.7 µM 3% | [4]; at 11.0 µM 8% | [4]; at 33.0 µM 14% | [4]; at 100.0 µM 18% | [5]; at 1.2 µM 5% | [5]; at 3.7 µM 13% | [5]; [17] -14% | [5]; at 11.0 µM 20% | [5]; at 33.0 µM 29% | [5]; [18] 21% | [5]; at 100.0 µM 43% | [6]; at 1.2 µM -1% | [6]; at 3.7 µM 6% | [6]; [17] -5% | [6]; at 11.0 µM 12% | [6]; at 33.0 µM 21% | [6]; [18] 1% | [6]; at 50.0 µM 64.5% | [6]; at 100.0 µM 28% | [7]; at 1.2 µM 2% | [7]; at 3.7 µM 2% | [7]; at 11.0 µM 12% | [7]; at 33.0 µM 27% | [7]; at 100.0 µM 37% | [8]; [17] -16% | [8]; [18] 22% | [9]; at 1.2 µM 7% | [9]; at 3.7 µM 9% | [9]; at 11.0 µM 23% | [9]; at 33.0 µM 43% | [9]; at 100.0 µM 40% | [10]; [17] -12% | [10]; [18] 13% | [10]; at 50.0 µM 55.8% | [11]; at 1.2 µM 8% | [11]; at 3.7 µM 2% | [11]; [17] -20% | [11]; at 11.0 µM 21% | [11]; at 33.0 µM 34% | [11]; [18] 43% | [11]; at 100.0 µM 46% | [12]; at 1.2 µM -2% | [12]; at 3.7 µM -1% | [12]; at 11.0 µM 7% | [12]; at 33.0 µM 23% | [12]; at 100.0 µM 24% | [13]; at 1.2 µM -2% | [13]; at 3.7 µM 6% | [13]; at 11.0 µM 4% | [13]; at 33.0 µM 14% | [13]; at 100.0 µM 14% | [14]; at 1.2 µM -1% | [14]; at 3.7 µM -1% | [14]; at 11.0 µM 8% | [14]; at 33.0 µM 19% | [14]; at 100.0 µM 31% | [15]; [17] 13% | [15]; [18] 68% | [16]; at 1.2 µM 1% | [16]; at 3.7 µM 2% | [16]; at 11.0 µM 13% | [16]; at 33.0 µM 41% | [16]; at 100.0 µM 54%
active: [5]; at 50.0 µM 96.3% | [8]; at 50.0 µM 76.8% | [11]; at 50.0 µM 76.8% | [15]; at 50.0 µM 75.8%

O=S1(=O)CCC2=CC(C(F)(F)F)=CC(C(F)(F)F)=CN21
inactive: [1]; at 1.2 µM 26% | [1]; at 3.7 µM 42% | [2]; at 1.2 µM 2% | [2]; at 3.7 µM 29% | [2]; at 11.0 µM 53% | [3]; at 1.2 µM 2% | [3]; at 3.7 µM 16% | [3]; at 11.0 µM 24% | [3]; at 33.0 µM 38% | [4]; at 1.2 µM 15% | [4]; at 3.7 µM 27% | [4]; at 11.0 µM 55% | [5]; at 1.2 µM 61% | [5]; [17] 38% | [6]; at 1.2 µM 52% | [6]; at 3.7 µM 61% | [6]; [17] 66% | [7]; at 1.2 µM 25% | [7]; at 3.7 µM 38% | [7]; at 11.0 µM 67% | [8]; [17] 59% | [9]; at 1.2 µM 25% | [9]; at 3.7 µM 22% | [9]; at 11.0 µM 40% | [9]; at 33.0 µM 68% | [10]; [17] 13% | [11]; at 1.2 µM 26% | [11]; at 3.7 µM 52% | [11]; [17] 57% | [12]; at 1.2 µM 3% | [12]; at 3.7 µM 14% | [12]; at 11.0 µM 51% | [13]; at 1.2 µM 27% | [13]; at 3.7 µM 36% | [13]; at 11.0 µM 67% | [14]; at 1.2 µM 51% | [14]; at 3.7 µM 67% | [16]; at 1.2 µM 54% | [16]; at 3.7 µM 67%
active: [1]; at 11.0 µM 71% | [1]; at 33.0 µM 89% | [1]; at 100.0 µM 98% | [2]; at 33.0 µM 83% | [2]; at 100.0 µM 98% | [3]; at 100.0 µM 79% | [4]; at 33.0 µM 82% | [4]; at 100.0 µM 98% | [5]; at 3.7 µM 71% | [5]; at 11.0 µM 79% | [5]; at 33.0 µM 89% | [5]; [18] 96% | [5]; at 50.0 µM 95.5% | [5]; at 100.0 µM 98% | [6]; at 11.0 µM 81% | [6]; at 33.0 µM 93% | [6]; [18] 97% | [6]; at 50.0 µM 97.9% | [6]; at 100.0 µM 99% | [7]; at 33.0 µM 91% | [7]; at 100.0 µM 98% | [8]; [18] 98% | [8]; at 50.0 µM 94.4% | [9]; at 100.0 µM 98% | [10]; [18] 92% | [10]; at 50.0 µM 83.9% | [11]; at 11.0 µM 78% | [11]; at 33.0 µM 92% | [11]; [18] 89% | [11]; at 50.0 µM 96.9% | [11]; at 100.0 µM 98% | [12]; at 33.0 µM 83% | [12]; at 100.0 µM 98% | [13]; at 33.0 µM 86% | [13]; at 100.0 µM 98% | [14]; at 11.0 µM 80% | [14]; at 33.0 µM 94% | [14]; at 100.0 µM 99% | [15]; [17] 76% | [15]; [18] 98% | [15]; at 50.0 µM 97.2% | [16]; at 11.0 µM 79% | [16]; at 33.0 µM 90% | [16]; at 100.0 µM 97%

From PubChem BioAssay (NCI)
